Data published in PubChem BioAssay (NCATS).
Results filed as inconclusive are left out. Entries that show only a call come without a potency. Activity calls are given as the source filed them. Calls come from the whole dose curve; as a rule, active = well fitted inhibition curve with a large enough effect; inconclusive = small, poorly fitted or top-dose-only effect; inactive = flat fitted curve, though single readings scatter.

The molecules below were run against Calcium and integrin-binding protein 1 (Homo sapiens) (UniProt Q99828) (assay: Primary qHTS for Identification of Calcium Integrin Binding Protein 1 (CIB1) Competitor (AID 1508620;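 note: GST tagged CIB1 binding a fluorescein labelled alphaIIb integrin peptide tracer; top concentration of the series differs between compounds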)). Settings: CIB1-GST / FITC-alphaIIb peptide fluorescence polarization; series mostly up to 114 µM.
Chain of Calcium and integrin-binding protein 1 (Homo sapiens) (Q99828 whole entry, looked up): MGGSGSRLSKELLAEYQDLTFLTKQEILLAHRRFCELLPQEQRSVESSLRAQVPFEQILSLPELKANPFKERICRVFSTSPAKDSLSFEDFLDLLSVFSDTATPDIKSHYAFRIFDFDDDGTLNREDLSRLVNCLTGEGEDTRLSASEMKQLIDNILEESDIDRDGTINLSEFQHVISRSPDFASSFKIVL
Procedure, shortened: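 Fluorescence polarization competition: CIB1-GST (1 uM final) preincubated with compound 15 min at room temperature, then FITC-labeled alphaIIb peptide (100 nM final) added for another 15 min. Polarization read at Ex 480/Em 540.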

SMILES	Potency
O=C(Nc1ccc(-c2ccccc2)cc1)Nc1nnc(-c2ccncc2)s1	inactive
NC(=O)C1CCN(c2nc(-c3cccc(Cl)c3)cs2)CC1	inactive
COc1cccc(NC(=S)N2CCN(c3cc(C(F)(F)F)cc(C(F)(F)F)c3)CC2)n1	inactive
O=C(N1Cc2ccc(Nc3nn4c(=O)c5ccccc5nc4s3)cc2C1)C(F)(F)F	inactive
Cc1nnc2sc(-c3cccc(NC(=O)c4ccc(-c5cccc(Cl)c5)o4)c3)nn12	inactive
COC(=O)c1cc2c(s1)c1cnn(Cc3ccccc3F)c(=O)c1n2C	inactive
CCc1ccc(-c2nn3c(C)nnc3s2)cc1NC(=O)c1ccc(-c2cccc(Cl)c2)o1	inactive
Cc1cc2c(s1)c1cnn(Cc3ccc(F)c(F)c3F)c(=O)c1n2C	inactive
Cn1ncc(Cl)c1C1N=C(Nc2nc3ccccc3o2)NC2=C1C(=O)CCC2 (centres undefined)	inactive
Cc1cnc(-c2ccccc2C2COC2)nc1NCC1CCN(c2cccnc2)CC1	inactive
Cc1ccc(NS(=O)(=O)c2cccc(C(=O)Nc3nc(-c4ccccc4)cs3)c2)cc1	inactive
Fc1ccc(-c2ccc(CNc3nc(-c4ccccc4C(F)(F)F)nc4ccccc34)cc2)cc1	inactive
COc1cccc(C2c3c(ncn(-c4ccccc4SC)c3=N)Oc3ccc4ccccc4c32)c1 (centres undefined)	inactive
Cc1cc(C)nc(NC(=S)N2CCN(c3cccc(Cl)c3Cl)CC2)c1	inactive
NC(=O)C1CCN(c2nc(-c3ccc(OC(F)(F)F)cc3)cs2)CC1	inactive
Cc1ccc(NC(=O)Nc2nnc(-c3ccncc3)s2)cc1C	inactive
COc1cccc(C2c3c(ncn(-c4ccccc4-c4ccccc4)c3=N)Oc3ccc4ccccc4c32)c1 (centres undefined)	inactive
Cc1cc(C)n2ncc(C(=O)NCC(C)C)c2n1	inactive
FC(F)(F)c1ccccc1-c1nc(NCc2ccc(-c3cccnc3)cc2)c2ccccc2n1	inactive
COc1ccc(C2Nc3ccccc3C(=O)N2Cc2ccccn2)cc1COc1c(C)cccc1C (centres undefined)	inactive

SMILES	Potency
Oc1cc(Nc2ccncc2)cc2cccnc12	inactive
CC(=O)Nc1sc2c(c1C#N)CCN(C(C)C)C2	inactive
C[C@H]1CN(S(=O)(=O)c2ccc3c(c2)OCCO3)CCN1S(=O)(=O)c1c(F)cccc1F	inactive
O=C(c1ccccc1O)N(Cc1ccco1)Cc1ccco1	inactive
NC(=O)C1CCN(c2nc(-c3ccc(C(F)(F)F)cc3)cs2)CC1	inactive
Cc1cc(NS(=O)(=O)c2ccc(NC(=O)Cc3ccc(C)c(C)c3)cc2)no1	inactive
CC(C)(N)C(=O)Nc1ccc(Cl)cc1C(=O)c1ccc[nH]1	inactive
O=C1CCc2cc(S(=O)(=O)Nc3ccc(Cl)c(Cl)c3)ccc2N1	inactive
Cn1nnnc1Sc1ncnc2scc(-c3ccc(C#N)cc3)c12	inactive
COc1ccc(C2Nc3ccccc3C(=O)N2Cc2cccnc2)cc1COc1c(C)cccc1C (centres undefined)	inactive
Cc1cnc(-c2ccccc2C(C)O)nc1NCc1ccc(-c2cccnc2)cc1 (centres undefined)	inactive
O=S(=O)(NCC1CCC(NS(=O)(=O)c2c(F)cccc2F)CC1)c1ccc2c(c1)OCCO2 (centres undefined)	inactive
O=S1(=O)N=C(Oc2ccc(Br)cc2)c2ccccc21	inactive
Cc1ccc(OCCn2c(CCNC(=O)/C=C/c3cccc(Br)c3)nc3ccccc32)cc1	inactive
COc1cccc(C(=O)Nc2ccc(-c3nc4ccccc4[nH]3)cc2)c1	inactive
COc1ccccc1-c1nnc2n1N=C(c1c(OC)cccc1OC)CS2	inactive
O=C1N/C(=C\c2ccco2)C(=O)N1Cc1ccc(F)cc1	inactive
COc1ccc(NC(=O)CN(C)C(=O)c2cc3c(s2)CCC3)cc1	inactive
Cc1c(P(=S)(c2ccccc2)c2ccccc2)c2ccccc2n1C(=O)NCc1ccc(F)cc1	inactive
